Data on 1 sequence can be found in paper PMC7862700, “An all-to-all approach to the identification of sequence-specific readers for epigenetic DNA modifications on cytosine”.

What all share (test): DAPPL (digital affinity profiling via proximity ligation, sequencing); 10 mM Tris-HCl pH 7.5, 50 mM NaCl, 1 mM DTT, 4% glycerol, room temperature, 30 min; GST-TFs on glutathione beads, 16-mer random dsDNA library, 0.1% formaldehyde crosslink after washing; high values mean tight binding
Holding throughout (conditions): protein: recombinant; tags: N-terminal GST; dsDNA, one strand shown

In one assay the target is T1, FLI1 (Homo sapiens, UniProt Q01543 1-452).
T1 sequence: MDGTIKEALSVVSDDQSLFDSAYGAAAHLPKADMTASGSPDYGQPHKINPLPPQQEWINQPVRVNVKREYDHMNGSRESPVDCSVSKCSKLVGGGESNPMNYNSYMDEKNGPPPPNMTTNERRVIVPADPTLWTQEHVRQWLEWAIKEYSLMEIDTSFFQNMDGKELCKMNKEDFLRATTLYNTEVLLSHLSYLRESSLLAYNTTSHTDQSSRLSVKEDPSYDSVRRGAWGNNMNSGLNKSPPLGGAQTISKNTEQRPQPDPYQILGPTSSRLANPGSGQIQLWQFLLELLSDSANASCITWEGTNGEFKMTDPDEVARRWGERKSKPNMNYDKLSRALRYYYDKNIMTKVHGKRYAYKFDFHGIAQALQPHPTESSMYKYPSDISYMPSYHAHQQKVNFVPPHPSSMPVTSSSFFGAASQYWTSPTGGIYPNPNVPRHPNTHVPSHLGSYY
In outline:
(§1)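 Pools of DNA-barcoded human transcription factors, expressed in yeast as GST fusions on glutathione beads and combined with a tag-only sample, were incubated with 200 nmole of a 16-mer random double-stranded DNA library. Incubation took 30 min at room temperature in Tris/NaCl/DTT/glycerol buffer and was followed by washing, 0.1% formaldehyde crosslinking, proximity ligation (BsaI/T4 ligase, 1 h, 37 °C), PCR amplification and sequencing on an Illumina NextSeq500. Binding signal is the ratio of a hexamer's read frequency for a factor to its frequency for the tag-only sample.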

In another assay the target is T2, ELK1 (Homo sapiens, UniProt P19419 1-428).
T2 sequence: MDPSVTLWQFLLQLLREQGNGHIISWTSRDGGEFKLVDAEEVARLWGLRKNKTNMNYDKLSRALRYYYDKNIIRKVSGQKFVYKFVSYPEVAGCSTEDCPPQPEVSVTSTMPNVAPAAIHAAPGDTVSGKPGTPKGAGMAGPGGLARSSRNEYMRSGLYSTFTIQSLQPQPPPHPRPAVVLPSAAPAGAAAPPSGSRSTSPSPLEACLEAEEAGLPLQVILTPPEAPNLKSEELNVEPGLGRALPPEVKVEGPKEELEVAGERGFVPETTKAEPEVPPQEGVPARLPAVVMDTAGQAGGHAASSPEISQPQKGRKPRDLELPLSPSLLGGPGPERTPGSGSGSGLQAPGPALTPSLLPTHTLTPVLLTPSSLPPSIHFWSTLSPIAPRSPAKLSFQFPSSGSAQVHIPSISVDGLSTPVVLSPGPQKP
In outline:
as §1

For a further assay, the target named is T3, GABPA (Homo sapiens, UniProt Q06546 1-454).
T3 sequence: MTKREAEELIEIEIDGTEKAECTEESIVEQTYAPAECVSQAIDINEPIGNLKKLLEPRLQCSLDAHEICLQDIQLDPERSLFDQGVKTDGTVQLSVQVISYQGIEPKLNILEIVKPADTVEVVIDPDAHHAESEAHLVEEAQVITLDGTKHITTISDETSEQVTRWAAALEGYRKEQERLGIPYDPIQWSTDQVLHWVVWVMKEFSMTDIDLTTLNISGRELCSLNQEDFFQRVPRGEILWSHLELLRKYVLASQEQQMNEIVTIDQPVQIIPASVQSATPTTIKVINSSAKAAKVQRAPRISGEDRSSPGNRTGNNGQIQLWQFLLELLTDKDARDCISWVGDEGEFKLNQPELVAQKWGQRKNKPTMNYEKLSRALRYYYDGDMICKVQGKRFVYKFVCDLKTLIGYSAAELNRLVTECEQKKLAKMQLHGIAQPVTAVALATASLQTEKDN
In outline: as §1

For another assay, the target named is T4, ERG (Homo sapiens, UniProt P11308 1-479).
T4 sequence: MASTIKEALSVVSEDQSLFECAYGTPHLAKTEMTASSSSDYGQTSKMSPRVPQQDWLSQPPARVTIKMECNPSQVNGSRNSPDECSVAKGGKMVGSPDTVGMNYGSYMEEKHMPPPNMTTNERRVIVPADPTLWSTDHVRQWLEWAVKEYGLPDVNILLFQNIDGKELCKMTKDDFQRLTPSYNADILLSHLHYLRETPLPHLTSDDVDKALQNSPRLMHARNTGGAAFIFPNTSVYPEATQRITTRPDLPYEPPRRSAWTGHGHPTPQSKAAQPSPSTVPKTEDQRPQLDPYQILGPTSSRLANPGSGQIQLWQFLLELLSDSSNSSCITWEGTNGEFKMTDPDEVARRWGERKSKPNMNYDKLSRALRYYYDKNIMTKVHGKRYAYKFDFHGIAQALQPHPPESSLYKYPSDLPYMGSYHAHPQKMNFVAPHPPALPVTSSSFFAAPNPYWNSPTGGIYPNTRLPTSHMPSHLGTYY
The essentials:
as §1

In a further assay the target is ELF1 (Homo sapiens, UniProt P32519 1-619). The essentials: as §1
Chain of ELF1 (P32519 whole entry): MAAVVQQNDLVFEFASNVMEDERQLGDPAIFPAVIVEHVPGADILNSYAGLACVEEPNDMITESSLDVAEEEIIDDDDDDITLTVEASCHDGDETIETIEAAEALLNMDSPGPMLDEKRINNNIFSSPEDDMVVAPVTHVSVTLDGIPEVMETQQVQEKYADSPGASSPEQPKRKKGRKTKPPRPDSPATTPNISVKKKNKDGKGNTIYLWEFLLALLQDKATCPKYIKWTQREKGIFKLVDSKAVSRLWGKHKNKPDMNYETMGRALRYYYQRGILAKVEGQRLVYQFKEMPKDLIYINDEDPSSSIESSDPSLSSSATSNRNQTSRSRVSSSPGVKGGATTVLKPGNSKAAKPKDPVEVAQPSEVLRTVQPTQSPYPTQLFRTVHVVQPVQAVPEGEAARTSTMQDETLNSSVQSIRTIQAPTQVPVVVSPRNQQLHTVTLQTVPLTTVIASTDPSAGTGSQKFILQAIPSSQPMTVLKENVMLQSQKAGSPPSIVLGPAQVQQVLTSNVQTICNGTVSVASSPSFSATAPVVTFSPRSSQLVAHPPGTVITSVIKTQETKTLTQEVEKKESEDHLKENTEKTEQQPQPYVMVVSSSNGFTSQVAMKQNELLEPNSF
Another assay addresses T5, EHF (Homo sapiens, UniProt Q9NZC4 1-300).
T5 sequence: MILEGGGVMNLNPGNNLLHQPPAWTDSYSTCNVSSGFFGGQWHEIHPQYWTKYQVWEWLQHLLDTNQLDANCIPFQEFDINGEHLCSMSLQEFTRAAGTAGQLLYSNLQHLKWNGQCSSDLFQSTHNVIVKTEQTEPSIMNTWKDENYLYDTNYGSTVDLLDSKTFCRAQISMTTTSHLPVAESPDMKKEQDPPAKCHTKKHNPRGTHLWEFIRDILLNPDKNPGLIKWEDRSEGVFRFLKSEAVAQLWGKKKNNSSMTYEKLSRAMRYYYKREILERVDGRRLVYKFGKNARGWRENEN
In outline: as §1

A further assay concerns the target SPI1 (Homo sapiens, UniProt P17947 1-270). In outline:
as §1

A further assay has as its target SPIB (Homo sapiens, UniProt Q01892 1-262). The essentials:
as §1

The next assay has as its target T6, FEV (Homo sapiens, UniProt Q99581 1-238).
T6 sequence: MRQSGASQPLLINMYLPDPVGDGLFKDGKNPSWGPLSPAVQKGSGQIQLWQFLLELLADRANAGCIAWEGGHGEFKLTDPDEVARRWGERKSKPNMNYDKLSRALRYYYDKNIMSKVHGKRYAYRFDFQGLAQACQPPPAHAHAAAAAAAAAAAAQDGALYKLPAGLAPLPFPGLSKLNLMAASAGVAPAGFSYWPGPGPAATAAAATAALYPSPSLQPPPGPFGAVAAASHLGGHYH
In outline: as §1

The next assay concerns the target ETV5 (Homo sapiens, UniProt P41161 1-510). In outline:
as §1

Another assay addresses T7, SPIC (Homo sapiens, UniProt Q8N5J4 1-248).
T7 sequence: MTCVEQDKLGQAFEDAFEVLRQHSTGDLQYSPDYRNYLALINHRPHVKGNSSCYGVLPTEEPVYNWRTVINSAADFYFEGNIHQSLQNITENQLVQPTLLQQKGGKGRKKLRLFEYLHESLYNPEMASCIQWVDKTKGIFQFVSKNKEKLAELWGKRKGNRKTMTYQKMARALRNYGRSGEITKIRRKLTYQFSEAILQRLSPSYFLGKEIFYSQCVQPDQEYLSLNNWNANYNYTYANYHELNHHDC
In outline:
as §1

A further assay has as its target ELF4 (Homo sapiens, UniProt Q99607 1-663). In outline: as §1
The target of a further assay is ETV1 (Homo sapiens, UniProt P50549 1-477). The essentials: as §1
Chain of ETV1 (P50549 whole entry): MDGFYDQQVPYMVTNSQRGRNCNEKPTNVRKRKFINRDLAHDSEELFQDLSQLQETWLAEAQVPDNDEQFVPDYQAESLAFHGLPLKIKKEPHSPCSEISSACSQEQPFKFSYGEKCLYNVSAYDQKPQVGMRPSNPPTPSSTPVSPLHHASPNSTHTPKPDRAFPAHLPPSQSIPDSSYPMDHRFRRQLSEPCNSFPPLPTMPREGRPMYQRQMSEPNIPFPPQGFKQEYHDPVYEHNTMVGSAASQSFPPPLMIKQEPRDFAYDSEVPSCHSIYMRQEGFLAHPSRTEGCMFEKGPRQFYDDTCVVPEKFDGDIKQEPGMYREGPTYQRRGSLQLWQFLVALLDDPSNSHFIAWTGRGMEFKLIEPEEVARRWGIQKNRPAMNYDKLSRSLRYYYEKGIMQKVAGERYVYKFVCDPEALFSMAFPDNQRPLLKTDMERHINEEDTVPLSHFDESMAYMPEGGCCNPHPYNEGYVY
A further assay concerns the target T8, ERF (Homo sapiens, UniProt P50548 1-548).
T8 sequence: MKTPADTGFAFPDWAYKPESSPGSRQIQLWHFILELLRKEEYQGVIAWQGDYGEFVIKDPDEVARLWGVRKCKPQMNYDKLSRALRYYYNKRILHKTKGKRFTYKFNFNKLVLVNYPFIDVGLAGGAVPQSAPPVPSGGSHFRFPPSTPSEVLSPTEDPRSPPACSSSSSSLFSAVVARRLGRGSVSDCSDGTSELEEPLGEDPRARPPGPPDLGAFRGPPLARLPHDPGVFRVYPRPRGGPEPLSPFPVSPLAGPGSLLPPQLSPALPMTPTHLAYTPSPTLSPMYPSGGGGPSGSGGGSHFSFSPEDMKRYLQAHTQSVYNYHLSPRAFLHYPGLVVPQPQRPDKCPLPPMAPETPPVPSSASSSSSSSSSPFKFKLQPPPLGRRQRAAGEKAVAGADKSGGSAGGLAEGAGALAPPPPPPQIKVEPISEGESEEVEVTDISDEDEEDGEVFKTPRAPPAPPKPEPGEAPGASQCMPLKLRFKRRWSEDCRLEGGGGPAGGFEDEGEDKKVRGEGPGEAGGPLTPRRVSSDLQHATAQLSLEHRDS
In outline:
as §1

For another assay, the target named is T9, ETV3L (Homo sapiens, UniProt Q6ZN32 1-361).
T9 sequence: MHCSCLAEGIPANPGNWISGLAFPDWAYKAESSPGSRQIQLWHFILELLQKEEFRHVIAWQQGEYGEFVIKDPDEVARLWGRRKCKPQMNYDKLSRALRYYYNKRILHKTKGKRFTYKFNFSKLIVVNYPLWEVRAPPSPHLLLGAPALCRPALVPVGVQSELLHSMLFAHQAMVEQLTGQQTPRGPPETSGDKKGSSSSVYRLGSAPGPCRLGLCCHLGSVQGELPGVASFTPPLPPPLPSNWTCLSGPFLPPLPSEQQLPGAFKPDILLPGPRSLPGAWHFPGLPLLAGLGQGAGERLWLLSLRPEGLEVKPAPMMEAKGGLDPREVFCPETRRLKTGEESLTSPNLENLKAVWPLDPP
The essentials:
as §1

The next assay deals with T10, ETS2 (Homo sapiens, UniProt P15036 1-469).
T10 sequence: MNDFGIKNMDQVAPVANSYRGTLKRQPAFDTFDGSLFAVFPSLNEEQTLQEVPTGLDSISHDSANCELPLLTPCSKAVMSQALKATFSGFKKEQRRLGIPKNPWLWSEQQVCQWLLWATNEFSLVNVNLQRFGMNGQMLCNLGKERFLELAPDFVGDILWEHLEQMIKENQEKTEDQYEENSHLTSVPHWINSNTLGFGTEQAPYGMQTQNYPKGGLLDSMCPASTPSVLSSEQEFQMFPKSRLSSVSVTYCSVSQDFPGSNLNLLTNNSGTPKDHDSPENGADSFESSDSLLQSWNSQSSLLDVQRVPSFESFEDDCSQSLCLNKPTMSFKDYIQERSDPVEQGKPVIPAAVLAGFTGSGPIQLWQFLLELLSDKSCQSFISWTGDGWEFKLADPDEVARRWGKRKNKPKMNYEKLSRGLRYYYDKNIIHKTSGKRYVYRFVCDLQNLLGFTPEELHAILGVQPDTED
The essentials:
as §1

The target in the next assay is T11, SPDEF (Homo sapiens, UniProt O95238 1-335).
T11 sequence: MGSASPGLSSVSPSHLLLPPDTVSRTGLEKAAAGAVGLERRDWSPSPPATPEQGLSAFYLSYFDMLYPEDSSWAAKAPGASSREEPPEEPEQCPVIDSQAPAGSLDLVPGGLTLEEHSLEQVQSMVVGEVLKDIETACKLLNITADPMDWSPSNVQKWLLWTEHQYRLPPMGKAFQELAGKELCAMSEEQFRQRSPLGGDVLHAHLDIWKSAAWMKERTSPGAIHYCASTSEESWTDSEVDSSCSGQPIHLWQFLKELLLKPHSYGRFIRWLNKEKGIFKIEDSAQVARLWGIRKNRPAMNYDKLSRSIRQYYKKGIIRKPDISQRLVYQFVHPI
In outline:
as §1

The next assay addresses T12, ELF5 (Homo sapiens, UniProt Q9UKW6-2 1-255).
T12 sequence: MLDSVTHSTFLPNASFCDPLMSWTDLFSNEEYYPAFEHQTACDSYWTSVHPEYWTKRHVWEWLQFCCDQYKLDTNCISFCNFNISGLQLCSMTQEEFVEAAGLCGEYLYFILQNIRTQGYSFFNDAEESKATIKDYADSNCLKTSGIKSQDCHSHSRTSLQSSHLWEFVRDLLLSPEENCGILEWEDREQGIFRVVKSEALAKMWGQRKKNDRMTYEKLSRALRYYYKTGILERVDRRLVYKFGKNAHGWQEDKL
In outline: as §1

The next assay addresses T13, ETV3 (Homo sapiens, UniProt P41162-2 1-143).
T13 sequence: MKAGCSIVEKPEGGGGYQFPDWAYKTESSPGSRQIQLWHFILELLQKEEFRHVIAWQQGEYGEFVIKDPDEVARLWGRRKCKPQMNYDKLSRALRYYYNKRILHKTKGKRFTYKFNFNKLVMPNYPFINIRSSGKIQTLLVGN
The essentials: as §1

The target in another assay is ETV6 (Homo sapiens, UniProt P41212 1-452). In outline: as §1
Chain of ETV6 (P41212 whole entry): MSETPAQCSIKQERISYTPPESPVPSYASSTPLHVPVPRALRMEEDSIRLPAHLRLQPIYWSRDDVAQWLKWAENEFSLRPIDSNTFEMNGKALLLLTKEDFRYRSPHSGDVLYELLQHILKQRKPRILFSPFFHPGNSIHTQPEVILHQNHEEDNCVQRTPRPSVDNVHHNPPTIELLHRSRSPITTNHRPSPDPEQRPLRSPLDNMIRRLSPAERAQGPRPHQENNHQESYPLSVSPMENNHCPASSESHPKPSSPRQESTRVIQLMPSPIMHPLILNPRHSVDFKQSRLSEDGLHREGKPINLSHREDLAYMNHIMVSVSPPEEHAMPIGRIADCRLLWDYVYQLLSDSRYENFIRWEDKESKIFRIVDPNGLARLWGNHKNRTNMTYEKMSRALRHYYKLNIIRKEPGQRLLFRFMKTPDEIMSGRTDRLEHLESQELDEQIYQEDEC

Chain of ETV5 (P41161 whole entry): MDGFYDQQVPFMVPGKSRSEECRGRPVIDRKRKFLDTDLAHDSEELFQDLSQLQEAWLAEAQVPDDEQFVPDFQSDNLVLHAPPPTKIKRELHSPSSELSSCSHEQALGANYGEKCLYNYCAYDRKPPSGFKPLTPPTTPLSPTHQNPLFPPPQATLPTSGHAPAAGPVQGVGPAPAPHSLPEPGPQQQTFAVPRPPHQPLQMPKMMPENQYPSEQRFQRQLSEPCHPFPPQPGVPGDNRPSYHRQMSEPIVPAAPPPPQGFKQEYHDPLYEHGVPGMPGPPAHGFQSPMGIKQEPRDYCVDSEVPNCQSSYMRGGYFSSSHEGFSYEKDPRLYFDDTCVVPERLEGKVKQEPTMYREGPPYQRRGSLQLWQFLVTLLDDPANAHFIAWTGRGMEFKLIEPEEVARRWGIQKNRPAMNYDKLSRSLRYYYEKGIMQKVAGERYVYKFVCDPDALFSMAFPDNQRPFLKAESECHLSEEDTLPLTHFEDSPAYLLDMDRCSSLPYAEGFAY
Chain of SPIB (Q01892 whole entry): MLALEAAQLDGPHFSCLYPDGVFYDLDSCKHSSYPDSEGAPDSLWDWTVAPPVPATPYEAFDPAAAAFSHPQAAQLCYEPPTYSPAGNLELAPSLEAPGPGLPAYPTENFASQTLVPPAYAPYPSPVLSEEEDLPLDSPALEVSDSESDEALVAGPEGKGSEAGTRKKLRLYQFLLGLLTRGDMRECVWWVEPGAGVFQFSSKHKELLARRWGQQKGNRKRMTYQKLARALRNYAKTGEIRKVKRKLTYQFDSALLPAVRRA
Chain of ELF4 (Q99607 whole entry): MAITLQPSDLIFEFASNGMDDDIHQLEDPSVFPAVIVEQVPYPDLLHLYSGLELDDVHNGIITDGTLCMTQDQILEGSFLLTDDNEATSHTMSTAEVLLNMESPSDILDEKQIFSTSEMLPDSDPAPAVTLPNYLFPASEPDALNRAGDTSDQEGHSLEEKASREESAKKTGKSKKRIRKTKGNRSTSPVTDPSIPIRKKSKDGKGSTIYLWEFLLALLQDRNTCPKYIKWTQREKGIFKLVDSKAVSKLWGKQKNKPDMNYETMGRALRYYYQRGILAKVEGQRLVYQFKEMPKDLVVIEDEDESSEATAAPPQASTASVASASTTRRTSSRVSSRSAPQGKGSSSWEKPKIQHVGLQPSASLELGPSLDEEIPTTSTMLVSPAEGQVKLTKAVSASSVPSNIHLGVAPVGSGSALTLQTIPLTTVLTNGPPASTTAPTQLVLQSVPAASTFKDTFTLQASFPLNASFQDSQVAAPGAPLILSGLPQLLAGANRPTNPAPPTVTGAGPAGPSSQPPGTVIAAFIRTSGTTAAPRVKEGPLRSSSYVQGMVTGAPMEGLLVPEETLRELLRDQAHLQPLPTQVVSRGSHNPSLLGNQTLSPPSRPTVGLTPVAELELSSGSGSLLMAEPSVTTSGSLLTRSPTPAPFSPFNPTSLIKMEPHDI

Regarding ACGATG, the binding signal was 1.24 fold enrichment (6-mer frequency, TF over GST control) with FLI1; 1.06 fold enrichment (6-mer frequency, TF over GST control) in the assay with ELK1; 1.17 fold enrichment (6-mer frequency, TF over GST control) with GABPA; 1.13 fold enrichment (6-mer frequency, TF over GST control) with ERG; 1.06 fold enrichment (6-mer frequency, TF over GST control) with ELF1; 1.16 fold enrichment (6-mer frequency, TF over GST control) with EHF. For the same sequence, the binding signal is 1.17 fold enrichment (6-mer frequency, TF over GST control) with SPI1; 1.18 fold enrichment (6-mer frequency, TF over GST control) in the assay with SPIB; 1.05 fold enrichment (6-mer frequency, TF over GST control) with FEV; 1.12 fold enrichment (6-mer frequency, TF over GST control) with ETV5; 1.03 fold enrichment (6-mer frequency, TF over GST control) with SPIC; 1.12 fold enrichment (6-mer frequency, TF over GST control) with ELF4. Besides, the binding signal with ETV1 is 1.12 fold enrichment (6-mer frequency, TF over GST control); in the assay with ERF it was 1.09 fold enrichment (6-mer frequency, TF over GST control); with ETV3L, 1.14 fold enrichment (6-mer frequency, TF over GST control); in the assay with ETS2, 1.12 fold enrichment (6-mer frequency, TF over GST control); with SPDEF, 1.14 fold enrichment (6-mer frequency, TF over GST control); in the assay with ELF5 it was 1.01 fold enrichment (6-mer frequency, TF over GST control). In addition, the binding signal with ETV3 was 1.08 fold enrichment (6-mer frequency, TF over GST control); in the assay with ETV6, 1.06 fold enrichment (6-mer frequency, TF over GST control).
